The whole screen tested about 69,000 compounds, of which about 950 (1.4%) showed an effect of 50% or more. The list comes from a sample in which strong results are over-represented; it also holds similar structures and randomly drawn compounds.
Tested on: Mycobacterium tuberculosis
Assay: Cornell M. t heat shock assay; also: in the data most compounds retested in dose-response had high values
Type: functional, organism-based
Design: dose or concentration left out as unconfirmed

SMILES	Percent Effect [%]
Clc1cc(CN2CCCC(Cn3cncn3)C2)c2ncccc2c1 (stereo unspecified)	-4.966
CC(=O)N1C[C@@H]2CC[C@H](C1)N(C(=O)CCc1n[nH]c3c1CCCC3)C2	-1.596
O=C(CN1C(=O)CCNC1=O)N1CCOC(c2ccc(F)cc2)C1 (stereo unspecified)	12.93
CCCN(CC1CC1)C(=O)CN1CCCC1c1cnn(C)c1 (stereo unspecified)	3.305
Cc1ccc2c(n1)N(CCn1cccn1)CCN(C1CCOCC1)C2.O=C(O)C(F)(F)F.O=C(O)C(F)(F)F	-10.35
CN(C)C(=O)N1C[C@@H]2CC[C@H](C1)N(Cc1nnc(C3CC3)o1)C2	104.3
O=C1C[C@H]2CC[C@@H](CN1)N2C1CCOCC1	-8.619
COc1ccc(C[C@H]2CN(Cc3ccoc3)CC[C@H]2OC)cc1.O=C(O)C(F)(F)F	23.61
Cc1ccsc1CN1CCc2nc3ccsc3c(=O)n2CC1.Cl	3.746
Cc1nc(C)n(CC2CCCN(c3ncnc4ccccc34)C2)n1 (stereo unspecified)	-1.971
Cc1cc(Cc2ccccc2)cc(C2CCCNC2)n1 (stereo unspecified)	-1.453
CCOc1cc(CN(C)CC(=O)O)ccc1OC(F)F.Cl	-22.89
O=C(CN1CCc2ccccc21)Nc1ccc(OC(F)F)cc1	99.06
CC(C)N1CCC2(CCCNC2)C1=O.Cl (stereo unspecified)	-7.448
Cc1cccc(CC(=O)N2CCN(c3nccn3C)CC2)c1.Cl	-13.18
Cc1nc2c(Nc3ccc(C#N)cc3)nc(N)nc2n1C	5.734
Cc1nc(N2CCCC2)nc2c1CCN(Cc1ccoc1)CC2.O=C(O)C(F)(F)F	64.12
O=C(Nc1ccccc1)[C@H]1C[C@@H]2CN(S(=O)(=O)c3ccccc3)C[C@H]1O2	3.672
CCCN(CCn1c(=O)oc2ccccc21)CC1CC1	105
CCc1cc(=O)n(CCNC(=O)Nc2ccc(OC(F)(F)F)cc2)cn1	32.6
O=C(O)C(F)(F)F.O=C(O)C(F)(F)F.O=C([C@H]1C[C@H]2OCC[C@H]2N(Cc2cccnc2)C1)N1CCCO1	-0.4009

SMILES	Percent Effect [%]
O=C(O)C(F)(F)F.O=C(c1ccoc1)N1CC[C@@H](N2CCOCC2)[C@@H]1Cc1ccccc1	-25.18
Cc1cc(C)n(CC2CCCCN2CC(=O)Nc2nncs2)n1 (stereo unspecified)	69.77
CCc1c(C)sc(NC(=O)CN2CCN(CC)CC2)c1C(=O)OC	103.2
CCc1cnc(N)nc1NC(C)c1cnn(C)c1 (stereo unspecified)	-5.78
O=C(N1CCCC1)N1CC[C@H]2[C@H]1CCN2c1ncccn1.O=C(O)C(F)(F)F	-10.67
Cc1cc(NCCN)nc(-c2ccccc2O)n1	74.35
Cc1ccc(Oc2cc(F)ccc2O[C@@H]2CCC[C@@H](N)[C@H]2O)cc1	103.2
C=C1C(C)(C)[C@H]2CC[C@]1(C(=O)N1CCC(n3cc(CO)nn3)CC1)C2	11.02
CCn1c(NCc2ccccc2)nc2c(C)nn(C)c2c1=O	12.91
O=C(O)C(F)(F)F.c1ncn(Cc2cnc3n2CCN(Cc2ccsc2)CC3)n1	-8.028
CC(C)CN1CC(O)CN(C(=O)c2cccc(C(F)(F)F)c2)CC1=O (stereo unspecified)	3.734
CCOCC1c2c(ncn2C)CCN1C(=O)c1cscn1 (stereo unspecified)	57.96
O=C(O)C(F)(F)F.O=C(c1cccnc1)N1CCC2(CCN(C(=O)N3CCCC3)CC2)C1	2.065
CC(C)=CCN1C(=O)[C@H]2CC[C@@H]1CN(C(=O)CCc1n[nH]c(C)c1C)C2	-27.57
Cc1cccn2cc(CN3CCCC(c4noc(C5CC5)n4)C3)nc12 (stereo unspecified)	100.9
O=C(O)C(F)(F)F.O=C(c1cccnc1)N1C[C@H]2CN(Cc3cccc(F)c3)C(=O)[C@H]2C1	-29.23
CN(C)[C@H]1CCN(c2ccnc(C(=O)NCc3ccco3)c2)C1	19.62
Cl.O=C1CC2(CCNCC2)C(=O)N1c1cccc(F)c1	-6.229
CCS(=O)(=O)N1CCN(CCOC)c2ncccc2C1	7.581
COCC1c2c(cnn2C)CCN1Cc1cccc(C)c1.O=C(O)C(F)(F)F.O=C(O)C(F)(F)F (stereo unspecified)	-46.03
CN1CCN(CC2CN(CC3CC3)Cc3nccn3C2)CC1.O=C(O)C(F)(F)F.O=C(O)C(F)(F)F.O=C(O)C(F)(F)F (stereo unspecified)	-11.65

SMILES	Percent Effect [%]
CNC(=O)CN1CC[C@H]2CN(C(=O)c3ccccc3F)C[C@H]2C1.O=C(O)C(F)(F)F	-22.98
CC(NCCCN1CCCC1=O)c1cc(Br)ccc1F (stereo unspecified)	13.95
CC(C)N(C)CC(=O)Nc1nccn1Cc1ccccc1Cl	70.24
O=C(O)c1cc(/C=C/c2ccccc2)ncn1	-25.85
Cc1cc(C(=O)N2CCN(C)CC2)nn1CC(=O)NCc1ccccn1.Cl	-24.19
CCOCc1cnc2n1CCN(C(=O)Cc1cccs1)C2C (stereo unspecified)	-15.31
Cc1nc(CN2CCC3(CC2)CC(c2cccnc2)C(=O)N3C)cs1.O=C(O)C(F)(F)F.O=C(O)C(F)(F)F (stereo unspecified)	40.95
CN1CC(=O)N(c2cccc(F)c2)CC12CCN(Cc1cnn(C)c1)C2.O=C(O)C(F)(F)F.O=C(O)C(F)(F)F (stereo unspecified)	-4.947
CC(C)N(C)Cc1cnc2n1CCN(Cc1cccc(F)c1)C2.O=C(O)C(F)(F)F.O=C(O)C(F)(F)F	-5.438
CO[C@@H]1CC[C@H]2[C@H]1OCCN2CC1CC1.O=C(O)C(F)(F)F	-34.92
CC(=O)N1N=C(Cc2ccccc2)OC1C(=O)NCC(=O)OC(C)(C)C (stereo unspecified)	11.49
CC(=O)N1N=C(c2ccccc2)OC1C(=O)NCCc1cccc(F)c1 (stereo unspecified)	26
COc1ccc(CN2CCCC3(CCN(c4ccsc4)C3=O)C2)cc1.O=C(O)C(F)(F)F (stereo unspecified)	27.7
Cc1noc(C)c1C(=O)N1C[C@H]2CC[C@@H]1CN(c1cnccn1)C2	-7.98
CC(C)(C)c1n[nH]c(C2CN(CCc3ccncc3)CCO2)n1 (stereo unspecified)	12.04
O=C(O)C(F)(F)F.O=C(O)C(F)(F)F.O=C1[C@H]2CN(Cc3ccccc3)C[C@H]2CN1CCN1CCCC1	1.586
Cc1csc(CN2CC[C@H]3C[C@H](c4nc(C)no4)O[C@@H]3C2)n1.O=C(O)C(F)(F)F	-42.3
Cc1ccc(CN2CCC3(CCCN(Cc4ccc(F)c(F)c4)C3)C2)o1 (stereo unspecified)	10.97
COCc1ccc(C(=O)N2CCC(c3cc4nccnc4[nH]3)CC2)cc1	64.38

Source: ChEMBL document CHEMBL3988442, “University of Dundee, Small-Polar-MMV Screening Library” (2021)
